According to the supplement of paper PMC6555819:

The sequences below were run on PPARg DBDmut IVT, anti-PPARg (DBD mutation: PPARg1 K132A/R137A, NR concentration 270 nM) (assay: PBM binding z-score (relative to random genomic background probes); higher = stronger binding; sequences stand for … in GC…GCGATTGACAGCGTAGAATGAAGG).
How it was run: (§1)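 Ligand-free nuclear receptor dimers were bound for 1 h to custom Agilent 4×180K protein-binding microarrays. Detection used antibodies against each partner (one per run). Binding z-scores rest on regression-normalized fluorescence, with random background probes as the reference.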

Going from TCGAGTAGGTTAGGGGCATGCAGAATGGCGTCGA to TCATATAGGTGAAGGTGAAAGTCGAACGATATGA, the PBM binding z-score rises from -1.3 to 0.938.

First: GCGACCGGGGCAAAGCAGGTTACCATAAGGTTGG
Second: CAGACTGGGGCAAGGTTACCATAACGCACAGCCA
The PBM binding z-score of the first is lower: -1.17 for the first, 0.637 for the second.

Compared with CCTAGTTGGTCTAGGTCACACACGCTATAGGTAC, ATATGTAGGTTATCGGGTCATTCCGTTTGCGCAT is higher in PBM binding z-score: 0.48 for the first, 2.25 for the second.

Going from CCTAACAGGCCAATCTGGGTCACTCAAGGCTTGA to CCTAGCAGGCCAGGGTCACTCGAGCATTTCGCTT, the PBM binding z-score falls from -0.8 to -1.77.

Compared with CAAACTAGGTCGCGAAAGGTCAAAGTCGAATGAC, ACTAGTTGGTCAGCCGAGGTCACACACAATTCGG is lower in PBM binding z-score: 1.98 for the first, 1.14 for the second.

Going from TCTTGTAGATCAATAGAGATTAAGAAAGTGCGCT to ACTAGTTGGTCAGCTGAGGTCAGACACAATTCGG, the PBM binding z-score falls from 1.02 to 0.951.

First: AGAACGAGGGCACGCTGAGTTGATAGAAGAGTAG
Second: ACTCGGAGGCCAAAGGTCAGAGCTACGCCAGTGA
The PBM binding z-score of the first is higher: 0.00527 for the first, -0.392 for the second.

First: TATACAGCGTCAAAGGCCAGAGTACGAATGTCGA
Second: AGAACGAGGGCACGCTTAGTTGATAGCAGAGTAG
The PBM binding z-score of the first is lower: 0.515 for the first, 0.676 for the second.

Compared with GCTTACGGGTCAAAGCTTATAGCATGAATAGAAT, TGTCAAAGTTCAAAGGTAACATAAGTATCCACAC is higher in PBM binding z-score: 0.139 for the first, 2.04 for the second.

Going from AGTCAAAGTTCATCTAGGTACCGTAAGATATGCT to CCTAGTTGGTCAAGGTCACACAAGCTATAGGTAC, the PBM binding z-score falls from 1.1 to 1.04.

Compared with ATATGTAGGTTATCGGGACATTCAGTTTGCGCAT, CCTCACGGGTCAAGGTTATAGCACGGGTGGTACG is lower in PBM binding z-score: 2.08 for the first, 0.0961 for the second.

Compared with TCATATTGGTAAACAGGTGAAAGTCCGTAAGTTA, CTCGAAAGGTCGGTCGAGGTGAGTATACGGATAA is lower in PBM binding z-score: 1.32 for the first, -0.418 for the second.

First: CGTCCAAGGTCATAGGAGGTCAGTTAAGACAGAT
Second: GATACAGGGTCAGCTAGAGGCCAGAGTTTGGAAA
The PBM binding z-score of the first is higher: 0.526 for the first, -1.06 for the second.

Compared with GCTAGTTGGTCAGTAAAAGGTCACACATCGGTCG, TCATATAGGTAAAAGGTGGAAGTCGGTGTGGTAA is higher in PBM binding z-score: 0.435 for the first, 0.975 for the second.

Compared with GCAGACAGGTGAAACGCAGGAAACTCAGGGTGGC, CCTGCTAGATCAATGGTCAGCTAAAGCAGCTCGC is lower in PBM binding z-score: -0.37 for the first, -1.31 for the second.

Going from GTACCAGGGTGAATAGGTCGTTGATGAGTAGGCG to TCATATAGGTCAATGCTAGGTGAAAGTCCGATCT, the PBM binding z-score rises from -0.469 to 2.16.

Compared with GCTAGCTGGCCATTTGGGTCACTCAATGACGGGC, TCATATAGGTAAACGTGAAAGTCGAACGATATGA is higher in PBM binding z-score: -0.983 for the first, 1.61 for the second.

Going from CAAACTAGGTCAAAGGTCTAAGTCGAGCCAACCA to GCTTACGGGTCATAGGTTATAGCATGAATAGAAT, the PBM binding z-score falls from 5.58 to 1.56.

First: CAAACTAGGTCACGAAAGGTCAAAGACGAATGAC
Second: CGTCCCAGGTCAATGCTAGGTCAGTGAAAGCATT
The PBM binding z-score of the first is higher: 4.77 for the first, -0.875 for the second.

First: TCTCGGAGGACACGAACGGTCAGAGCTCGACATC
Second: CCGACTGGGGCATAATGTTACCATAAGCCAGCCC
The PBM binding z-score of the first is lower: -0.995 for the first, -0.687 for the second.

What follows are sequences tested on PPARg homodimer (NR concentration 180 nM) in the same assay as above.
How it was run: as §1

First: TCGAGTAGGTTAGGGGCATGCAGAATGGCGTCGA
Second: TCATATAGGTGAAGGTGAAAGTCGAACGATATGA
The PBM binding z-score of the first is higher: 0.568 for the first, 0.35 for the second.

First: GCGACCGGGGCAAAGCAGGTTACCATAAGGTTGG
Second: CAGACTGGGGCAAGGTTACCATAACGCACAGCCA
The PBM binding z-score of the first is lower: 0.243 for the first, 0.947 for the second.

Going from CCTAGTTGGTCTAGGTCACACACGCTATAGGTAC to ATATGTAGGTTATCGGGTCATTCCGTTTGCGCAT, the PBM binding z-score rises from 2.14 to 2.58.

Compared with CCTAACAGGCCAATCTGGGTCACTCAAGGCTTGA, CCTAGCAGGCCAGGGTCACTCGAGCATTTCGCTT is lower in PBM binding z-score: 1.16 for the first, 0.543 for the second.

Compared with CAAACTAGGTCGCGAAAGGTCAAAGTCGAATGAC, ACTAGTTGGTCAGCCGAGGTCACACACAATTCGG is lower in PBM binding z-score: 3.65 for the first, 3.29 for the second.

First: TCTTGTAGATCAATAGAGATTAAGAAAGTGCGCT
Second: ACTAGTTGGTCAGCTGAGGTCAGACACAATTCGG
The PBM binding z-score of the first is lower: -0.0923 for the first, 1.04 for the second.

Compared with AGAACGAGGGCACGCTGAGTTGATAGAAGAGTAG, ACTCGGAGGCCAAAGGTCAGAGCTACGCCAGTGA is higher in PBM binding z-score: 0.193 for the first, 6.38 for the second.

Compared with TATACAGCGTCAAAGGCCAGAGTACGAATGTCGA, AGAACGAGGGCACGCTTAGTTGATAGCAGAGTAG is higher in PBM binding z-score: -0.844 for the first, 0.226 for the second.

First: GCTTACGGGTCAAAGCTTATAGCATGAATAGAAT
Second: TGTCAAAGTTCAAAGGTAACATAAGTATCCACAC
The PBM binding z-score of the first is lower: 1.56 for the first, 3.31 for the second.

Compared with AGTCAAAGTTCATCTAGGTACCGTAAGATATGCT, CCTAGTTGGTCAAGGTCACACAAGCTATAGGTAC is higher in PBM binding z-score: 3.06 for the first, 4.16 for the second.

Compared with ATATGTAGGTTATCGGGACATTCAGTTTGCGCAT, CCTCACGGGTCAAGGTTATAGCACGGGTGGTACG is lower in PBM binding z-score: 2.64 for the first, 2.07 for the second.

Going from TCATATTGGTAAACAGGTGAAAGTCCGTAAGTTA to CTCGAAAGGTCGGTCGAGGTGAGTATACGGATAA, the PBM binding z-score falls from 1.25 to 0.551.

First: CGTCCAAGGTCATAGGAGGTCAGTTAAGACAGAT
Second: GATACAGGGTCAGCTAGAGGCCAGAGTTTGGAAA
The PBM binding z-score of the first is higher: 3.95 for the first, 3.41 for the second.

Going from GCTAGTTGGTCAGTAAAAGGTCACACATCGGTCG to TCATATAGGTAAAAGGTGGAAGTCGGTGTGGTAA, the PBM binding z-score falls from 4.49 to 2.35.

Compared with GCAGACAGGTGAAACGCAGGAAACTCAGGGTGGC, CCTGCTAGATCAATGGTCAGCTAAAGCAGCTCGC is lower in PBM binding z-score: -0.537 for the first, -0.942 for the second.

Compared with GTACCAGGGTGAATAGGTCGTTGATGAGTAGGCG, TCATATAGGTCAATGCTAGGTGAAAGTCCGATCT is higher in PBM binding z-score: 0.791 for the first, 2.7 for the second.

Going from GCTAGCTGGCCATTTGGGTCACTCAATGACGGGC to TCATATAGGTAAACGTGAAAGTCGAACGATATGA, the PBM binding z-score rises from -0.342 to 0.529.

Compared with CAAACTAGGTCAAAGGTCTAAGTCGAGCCAACCA, GCTTACGGGTCATAGGTTATAGCATGAATAGAAT is lower in PBM binding z-score: 7.53 for the first, 2.24 for the second.

Going from CAAACTAGGTCACGAAAGGTCAAAGACGAATGAC to CGTCCCAGGTCAATGCTAGGTCAGTGAAAGCATT, the PBM binding z-score falls from 6.85 to 3.66.

First: TCTCGGAGGACACGAACGGTCAGAGCTCGACATC
Second: CCGACTGGGGCATAATGTTACCATAAGCCAGCCC
The PBM binding z-score of the first is lower: -0.693 for the first, 0.105 for the second.
